From PubChem BioAssay (NCI) come the findings set out here.

This is part of a sample that, as a whole, favours compounds with a hit. Of some 83,000 tested, about 20% had one in any assay.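 The endpoint reported here, percent growth, reads 100 for growth as untreated, 0 for no net growth and -100 for all cells dead.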 Values without a mark were called inactive. Calls of active or inactive are those of the source. Rule for the calls: active = growth percent below 10; inactive = the rest.

Common to all, as to experiment: NCI-60 one-dose screen, 48 h (100 = growth as untreated, 0 = no growth, -100 = all killed)
What all share (conditions): 10 µM unless noted

Test [1] has as its system HCT-15 colon.
Test [2] relates to HT29 colon.
Test [3] relates to SNB-75 CNS.
Test [4] deals with SNB-19 CNS.
Test [5] deals with U251 CNS.
The subject of test [6] is PC-3 prostate.
For test [7], the system named is SK-MEL-5 melanoma.
Test [8] deals with UACC-62 melanoma.
Test [9] concerns LOX IMVI melanoma.
Test [10] relates to SK-MEL-28 melanoma.
Test [11] deals with SK-MEL-2 melanoma.
Test [12] concerns EKVX NSCLC.
Test [13] has as its system SN12C renal.
The test system of test [14] is UO-31 renal.
For test [15], the system named is TK-10 renal.
Test [16] has as its system ACHN renal.
The subject of test [17] is CAKI-1 renal.
The test system of test [18] is A498 renal.
The test system of test [19] is MOLT-4 leukemia.
Test [20] relates to CCRF-CEM leukemia.

For the compound `CCCCCCOc1ccc(C2(Cl)c3ccccc3N(C)c3ccccc32)cc1`, the growth in [1] was 44.7%; in [2], 35.1%; in [3], 63.3%; in test [4], 47.1%; in test [5] it was -8.78% (active); in [6], 21.8%. Besides, the growth in test [7] was 33.2%; in [8], 38.1%; in [9] it was -33.8% (active); in test [10], 24.5%; in test [11] it was 42.3%; in [12], 58.5%. In addition, the growth in test [13] is 52.4%; in [14], 67.8%; in test [15] it was 76.7%; in [16] it was 61%; in test [17] it was 61.7%; in test [18], 86.6%. Also, in test [19], the growth is 74%.
Turning to `CCN1C(=O)N(CC)C2Nn3c(s/c(=C\c4cccc(F)c4)c3=O)=NC21` (centres undefined), the growth in [1] was 56.6%; in test [2] it was 39.1%; in test [3], 6.29% (active); in test [4], 80.7%; in test [5] it was 73.2%; in [6], 52.9%. Moreover, the growth in test [7] was 42.6%; in [8] it was 67.7%; in test [9], 69.7%; in test [10], 75.6%; in test [11], 85.3%; in test [12], 79%. The growth was 79.6% in test [13]; 65.1% in test [14]; 109% in test [15]; 66.7% in test [16]; 48.9% in test [17]; 46.1% in test [18]. In addition, the growth in test [19] is 94.9%.
Turning to `COc1ccc(NC(=S)/N=c2\oc3c(OC)cccc3cc2-c2cc3ccccc3[nH]2)cc1`, the growth in test [1] is 84.1%; in [2] it was 82.8%; in [3] it was -12.2% (active); in test [4], 57.8%; in test [5] it was 75.7%; in test [6] it was 58.4%. Further, the growth is 72.1% in [7]; 76.4% in [8]; 76.8% in test [9]; 69.9% in test [10]; 90.2% in [11]; 79.6% in test [12]. Besides, the growth is 84.7% in [13]; 95.2% in test [14]; 96% in test [15]; 44.8% in test [16]; 28.3% in test [17]; 87.9% in [18]. Also, in [19], the growth is 99.1%.
With `COc1ccc(OC)c(/C=C2\Oc3cc(OCCN4CCCC4)ccc3C2=O)c1`, the growth in test [1] is 93.7%; in test [2], 23.8%; in test [3], 95.7%; in test [4] it was 94.3%; in [5], 89.5%; in [6] it was 91.5%. The growth in test [7] was 89.2%; in test [8], 100%; in test [9], 90.3%; in [10] it was 101%; in test [11], 106%; in test [12] it was 95.2%. Also, the growth in test [13] is 92.8%; in [14] it was 74.1%; in [15], 110%; in test [16], 92.7%; in [17], 79.7%; in test [18], 78.2%. For the same compound, the growth in test [19] is 87.5%.
Take `Cc1oc2nc[nH]c(=O)c2c1C(=O)/C=C/c1ccc(Cl)cc1Cl`: the growth in [1] is 50.6%; in [2], 30.4%; in test [3], 44.6%; in test [4] it was 84%; in test [5], 85.1%; in [6], 59.2%. For the same compound, the growth in [7] was 81.6%; in [8], 53.5%; in test [9] it was 52.2%; in test [10] it was 89.1%; in [11], 91.3%; in [12], 117%. Also, the growth in test [13] is 67%; in [14], 67.6%; in test [15], 123%; in test [16], 66.4%; in test [17], 46.1%; in test [18], 94.3%. Also, the growth in test [19] is 86.8%.
Regarding `CCCC1OC(c2ccc(C(C)C)cc2)OCC1CC` (centres undefined), the growth in [1] is 103%; in test [2] it was 97%; in test [3], 87.6%; in test [4], 106%; in test [5], 95.7%; in test [6], 78.7%. Also, the growth in [7] is 104%; in test [8] it was 102%; in [9], 97.7%; in test [10] it was 104%; in test [11], 98.4%; in test [12], 101%. Moreover, the growth is 105% in test [13]; 101% in test [14]; 97.1% in [15]; 99.5% in test [16]; 90.9% in [17]; 94.4% in [18]. Also, the growth is 95.9% in [20] and 93.3% in test [19].
With `Cc1oc2nc[nH]c(=O)c2c1C(=O)/C=C/c1ccc(Cl)cc1`, the growth in [1] is 19.9%; in test [2], 12.9%; in test [3], -11.4% (active); in test [4] it was 42%; in test [5], 24.3%; in test [6], 34.2%. Further, the growth was 37.5% in test [7]; 18.2% in test [8]; 8.44% (active) in [9]; 39.4% in test [10]; 55.7% in test [11]; 62% in [12]. Moreover, the growth in test [13] was 25.4%; in test [14] it was 37.9%; in test [15] it was 32.3%; in [16] it was 27.2%; in test [17], 26.1%; in test [18], 62.4%. Also, in test [19], the growth is 40.7%.
On to `Cc1ccnc2nc(C(=O)OCC(=O)Nc3ccc(-c4ccccc4)cc3)nn12`, for which the growth is 105% in [1]; 108% in [2]; 95% in [3]; 103% in test [4]; 101% in test [5]; 102% in test [6]. The growth was 105% in [7]; 116% in test [8]; 99% in [9]; 110% in test [10]; 77.3% in test [11]; 104% in test [12]. The growth is 102% in test [13]; 62.8% in [14]; 118% in test [15]; 107% in test [16]; 91% in [17]; 105% in test [18]. The growth in test [20] is 91.6%; in test [19], 65%.
